Among all 39,000 compounds or so, about 3,300 (8.5%) were called active. For the sample, actives were picked, then their nearest neighbours and some compounds at random.

In the experiment the test system is HepG2. In words: cytotoxicity call (relative viability < 0.9). The conditions noted are these: 10 µM.
For the compound `CC(C)CCCC(C)C1CCC2C3CCC4CC(O)CCC4(C)C3CCC12C` (stereo not drawn) [5alpha-CHOLESTANOL ], the cytotoxicity call was “inactive”.

Consider `COc1ccc(NC(=O)Nc2ccc3c(c2)C(=O)N([C@H](C)CO)C[C@@H](C)[C@@H](CN(C)C(=O)Cc2ccccc2)OCCCC[C@H](C)O3)cc1`, for which the cytotoxicity call is “inactive”.

With `C[C@H]1CCCCO[C@@H](CN(C)C(=O)Nc2ccc(C(F)(F)F)cc2)[C@@H](C)CN([C@@H](C)CO)C(=O)c2cc(NS(=O)(=O)c3ccc(Cl)cc3)ccc2O1`, the cytotoxicity call was “inactive”.

Consider `COc1ccc(S(=O)(=O)N(C)C[C@H]2Oc3c(NC(=O)Nc4cccc5ccccc45)cccc3C(=O)N([C@@H](C)CO)C[C@@H]2C)cc1`, for which the cytotoxicity call is “active”.

`O=C(NCc1ccccc1)C1=C[C@H](c2ccc(Br)cc2)C[C@H](OCc2ccc(CO)cc2)O1`: the cytotoxicity call was “inactive”.

For the compound `Cc1ccccc1S(=O)(=O)N1C[C@H](O)COC[C@H]2O[C@@H](CC(=O)N3CCC(Cc4ccccc4)CC3)CC[C@@H]21`, the cytotoxicity call is “active”.

Take `C[C@H](CO)N1C[C@H](C)[C@H](CN(C)Cc2ccc(C(=O)Nc3ccccc3N)cc2)Oc2ccc(NC(=O)Nc3cccc4ccccc34)cc2CC1=O`: the cytotoxicity call was “active”.

As for `COc1ccc(NC(=O)N(C)C[C@@H]2Oc3ccc(NC(=O)CCN4CCOCC4)cc3CC(=O)N([C@H](C)CO)C[C@@H]2C)cc1`, the cytotoxicity call was “inactive”.

`C[C@@H]1CCCCO[C@H](CN(C)Cc2ccc(C(F)(F)F)cc2)[C@@H](C)CN([C@@H](C)CO)C(=O)c2cc(NS(=O)(=O)c3ccccc3)ccc2O1`: the cytotoxicity call was “inactive”.

`C[C@@H]1CN([C@H](C)CO)C(=O)Cc2cc(NS(=O)(=O)c3cccs3)ccc2O[C@@H]1CN(C)S(C)(=O)=O`: the cytotoxicity call was “inactive”.

`COc1ccccc1C#Cc1cnc2c(c1)C(=O)N([C@@H](C)CO)C[C@H](C)[C@H](CN(C)S(=O)(=O)c1cn(C)cn1)O2`: the cytotoxicity call is “inactive”.

With `Nc1ccn(C[C@@H](CO)OCP(=O)(O)O)c(=O)n1`, the cytotoxicity call is “inactive”.

In the case of `C[C@H](CO)N1C[C@H](C)[C@H](CN(C)C(=O)Nc2ccc(C(F)(F)F)cc2)OCCCC[C@H](C)Oc2ccc(NS(=O)(=O)c3ccc(Cl)cc3)cc2C1=O`, the cytotoxicity call was “active”.

As to `C[C@@H]1CN([C@H](C)CO)C(=O)c2cc(-c3cccnc3)cnc2O[C@@H]1CN(C)Cc1ccc(Oc2ccccc2)cc1`, the cytotoxicity call was “inactive”.

Consider `CO[C@H]1/C=C\O[C@@]2(C)Oc3c(C)c(O)c4c(c3C2=O)[C@]2(C=C(NC(=O)/C(C)=C\C=C/[C@@H](C)[C@@H](O)[C@@H](C)[C@@H](O)[C@@H](C)[C@@H](OC(C)=O)[C@@H]1C)C4=O)OCC(=O)O2`, for which the cytotoxicity call is “inactive”.

As to `C[C@@H]1CCCCO[C@@H](CN(C)Cc2ccc(Cl)c(Cl)c2)[C@@H](C)CN([C@@H](C)CO)C(=O)c2cc(NS(=O)(=O)c3ccc(Cl)cc3)ccc2O1`, the cytotoxicity call was “active”.

As to `CC(C)NC(=O)N(C)C[C@@H]1OCCCC[C@@H](C)Oc2ccc(NC(=O)Nc3ccc(F)cc3)cc2C(=O)N([C@H](C)CO)C[C@H]1C`, the cytotoxicity call is “inactive”.

On to `C[C@H]1CN([C@@H](C)CO)C(=O)Cc2cc(N(C)C)ccc2O[C@@H]1CN(C)S(=O)(=O)c1cn(C)cn1`, for which the cytotoxicity call is “inactive”.

Consider `C[C@@H]1CN([C@@H](C)CO)C(=O)Cc2cc(NC(=O)Nc3ccc(C(F)(F)F)cc3)ccc2O[C@@H]1CN(C)Cc1ccc(C(=O)O)cc1`, for which the cytotoxicity call is “inactive”.

In the case of `O=C(C[C@@H]1C[C@H]2c3cc(NC(=O)NC4CCCC4)ccc3O[C@H]2[C@H](CO)O1)NCCN1CCCCC1`, the cytotoxicity call is “inactive”.

On to `C=CCC[C@H](Cc1ccc(F)cc1)C(=O)OC[C@@H](NC(=O)[C@H](CC=C)CC(=O)N(CCO)Cc1ccccc1)c1ccccc1`, for which the cytotoxicity call is “inactive”.

As to `C[C@H]1CN([C@@H](C)CO)C(=O)c2cc(NC(=O)Nc3ccc(C(F)(F)F)cc3)ccc2O[C@@H]1CN(C)CC1CCCCC1`, the cytotoxicity call is “inactive”.

For `C[C@@H]1CN([C@H](C)CO)C(=O)c2cc(NC(=O)Cc3ccccc3)ccc2O[C@@H](C)CCCCO[C@@H]1CN(C)Cc1ccc(C(=O)O)cc1`, the cytotoxicity call was “inactive”.

As to `C[C@@H]1CN([C@@H](C)CO)C(=O)c2cccc(NC(=O)c3nc4ccccc4s3)c2O[C@@H]1CN(C)S(=O)(=O)c1cn(C)cn1`, the cytotoxicity call is “inactive”.

As to `COc1ccc(NC(=O)N(C)C[C@@H]2Oc3ncc(C#CC(C)C)cc3C(=O)N([C@@H](C)CO)C[C@H]2C)cc1`, the cytotoxicity call is “inactive”.

With `C[C@@H]1CN([C@H](C)CO)C(=O)c2c(c3ccccc3n2C)-c2ccccc2CO[C@@H]1CN(C)Cc1cccc(O)c1`, the cytotoxicity call is “inactive”.

In the case of `C[C@@H]1CN([C@H](C)CO)C(=O)c2cc(NC(=O)C3CC3)ccc2O[C@@H]1CN(C)S(=O)(=O)c1ccc(Cl)cc1`, the cytotoxicity call is “inactive”.

As for `COc1ccc(S(=O)(=O)N(C)C[C@@H]2OCCCC[C@@H](C)Oc3ccc(NC(=O)c4ccccc4)cc3C(=O)N([C@H](C)CO)C[C@@H]2C)cc1`, the cytotoxicity call is “inactive”.

With `C[C@H](CO)N1C[C@H](C)[C@H](CN(C)S(=O)(=O)c2cccs2)Oc2ccc(NC(=O)CCN3CCOCC3)cc2CC1=O`, the cytotoxicity call is “inactive”.

`C[C@H](CO)N1C[C@H](C)[C@H](CN(C)S(=O)(=O)c2ccc(F)cc2)Oc2c(NS(=O)(=O)c3ccccc3)cccc2C1=O`: the cytotoxicity call was “inactive”.

For `Cc1noc(C)c1NC(=O)N(C)C[C@@H]1OCCCC[C@@H](C)Oc2ccc(NC(=O)C3CCCCC3)cc2C(=O)N([C@H](C)CO)C[C@H]1C`, the cytotoxicity call was “inactive”.

For `C[C@@H]1CN([C@H](C)CO)C(=O)c2cccc(NC(=O)c3ccc(-c4nccs4)cc3)c2O[C@H]1CN(C)CC1CCCCC1`, the cytotoxicity call was “active”.

As to `C[C@H]1CN([C@@H](C)CO)C(=O)c2cc(NC(=O)Cn3cnnn3)ccc2O[C@@H]1CN(C)Cc1ccc2c(c1)OCO2`, the cytotoxicity call is “inactive”.

`CCCNC(=O)C[C@@H]1CC[C@H]2[C@@H](COC[C@@H](O)CN2S(=O)(=O)c2ccc(Oc3ccccc3)cc2)O1`: the cytotoxicity call was “inactive”.

Take `C[C@H](CO)N1C[C@H](C)[C@H](CN(C)S(=O)(=O)c2ccc(F)cc2)OCCCC[C@H](C)Oc2ccc(NC(=O)c3ccccc3)cc2C1=O`: the cytotoxicity call is “inactive”.

Take `C[C@@H]1CCCCO[C@@H](CN(C)C(=O)NC2CCCCC2)[C@H](C)CN([C@@H](C)CO)C(=O)c2cc(NC(=O)Nc3cccc4ccccc34)ccc2O1`: the cytotoxicity call is “inactive”.

Turning to `C[C@@H]1CN([C@H](C)CO)C(=O)c2cc(NS(=O)(=O)c3cn(C)cn3)ccc2O[C@@H](C)CCCCO[C@@H]1CN(C)S(=O)(=O)c1cccs1`, the cytotoxicity call is “inactive”.

As to `C[C@@H]1CCCCO[C@H](CN(C)CC2CCCCC2)[C@H](C)CN([C@H](C)CO)C(=O)c2cc(NC(=O)Cc3ccccc3)ccc2O1`, the cytotoxicity call is “inactive”.

With `CN(C)Cc1nc(=O)c2ccccc2[nH]1`, the cytotoxicity call was “inactive”.

As to `COc1ccc(NC(=O)N2C[C@@H](O)COC[C@H]3O[C@H](CC(=O)NC4Cc5ccccc5C4)CC[C@@H]32)cc1`, the cytotoxicity call is “inactive”.

In the case of `COc1ccc(NC(=O)Nc2ccc3c(c2)[C@@H]2C[C@H](CC(=O)N4CCN(C)CC4)O[C@H](CO)[C@@H]2O3)cc1`, the cytotoxicity call was “inactive”.

Consider `Cc1ccc(S(=O)(=O)N(C)C[C@H]2Oc3ccc(NS(=O)(=O)c4cn(C)cn4)cc3CC(=O)N([C@@H](C)CO)C[C@H]2C)cc1`, for which the cytotoxicity call is “inactive”.

For the compound `COc1ccc(CN(C)C[C@@H]2OCCCC[C@@H](C)Oc3ccc(NS(=O)(=O)c4ccc(Cl)cc4)cc3C(=O)N([C@H](C)CO)C[C@@H]2C)cc1`, the cytotoxicity call is “inactive”.

For `COCC#Cc1ccc2c(c1)O[C@H](CN(C)C(=O)CN(C)C)[C@H](C)CN([C@H](C)CO)S2(=O)=O`, the cytotoxicity call was “inactive”.

For `COc1cccc(NC(=O)N(C)C[C@@H]2Oc3cc(C#Cc4ccncc4)ccc3S(=O)(=O)N([C@H](C)CO)C[C@@H]2C)c1`, the cytotoxicity call is “active”.

As for `C[C@@H]1CN([C@@H](C)CO)C(=O)c2cc(NC(=O)Cc3ccccc3)ccc2O[C@H]1CN(C)Cc1ccc(C(=O)Nc2ccccc2N)cc1`, the cytotoxicity call was “inactive”.

With `COC(=O)CCc1c(c/2[nH]c1/C=C/1\N=C(/C=C/3\N=C(/C=C/4\N/C(=C2)[C@]2(C)[C@H](C(=O)OC)C(=CC=C42)C(=O)OC)C(=C3C=C)C)C(=C1CCC(=O)O)C)C`, the cytotoxicity call was “active”.

As to `O=C(N[C@H](c1ccc2ccccc2n1)c1cccs1)C1CCN(Cc2cccc(C(F)(F)F)c2)CC1`, the cytotoxicity call was “inactive”.

Consider `O=C(C[C@H]1CC[C@@H](NC(=O)CN2CCOCC2)[C@H](CO)O1)NC1CCC1`, for which the cytotoxicity call was “inactive”.

The values are drawn from the antibiotic and cytotoxicity screens of Wong et al. (2023).
